Shown are actives, neighbours in structure and some others; about 3.2% of the full set was active somewhere.
RGS12 GoLoco inh – blocks human Gai1 binding to RGS12 GoLoco peptide, red readout; Gai1:RGS12 GoLoco peptide FP, rhodamine, 10 min; AID 880; Potency, µM (top dose mostly 61.6 µM), for the others: top-dose activity, negative = inhibition, actives largely listed as inhibitors; 0.44% of 230,000 active; P63096; active means well fitted inhibition curve with a large enough effect, not every such curve was filed as active; inactive means no such curve, though single readings can be large or run the other way; further: potency means the concentration at half of the fitted maximal effect; on the % scale 0 is the no-effect control and ±100 the full control effect; nearly all actives have a fitted effect of over 30% in size
Target sequence (P63096 whole entry, looked up): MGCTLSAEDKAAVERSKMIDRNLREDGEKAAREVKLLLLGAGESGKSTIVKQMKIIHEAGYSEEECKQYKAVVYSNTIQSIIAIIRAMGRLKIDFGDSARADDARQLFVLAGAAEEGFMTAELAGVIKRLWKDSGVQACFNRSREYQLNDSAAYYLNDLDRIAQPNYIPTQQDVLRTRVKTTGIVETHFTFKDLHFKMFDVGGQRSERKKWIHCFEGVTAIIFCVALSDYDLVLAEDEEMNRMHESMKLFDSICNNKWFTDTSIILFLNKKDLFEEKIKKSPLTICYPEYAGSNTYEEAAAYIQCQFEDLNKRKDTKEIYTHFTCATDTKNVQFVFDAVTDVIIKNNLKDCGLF
TexasRed fluor – alters Texas Red total fluorescence, flagging assay interference; TRb/SRC2 Texas Red total fluorescence interference; 0.29% of 280,000 active; Potency, µM (series often up to 106 µM), for the others: top-dose fluorescence change, negative = quenching; AID 1479; active means well fitted curve in either direction with a large enough effect; inconclusive means small, poorly fitted or top-dose-only effect; further: potency means the concentration at half of the fitted maximal effect; on the % scale 0 is the no-effect control and ±100 the full control effect
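Flags fluorescent or light-absorbing compounds by total fluorescence, S + 2P, at 555 nm excitation and 632 nm emission. Mixture: 20 nM Texas Red SRC2 peptide, 0.6 uM human TRb LBD, 1 uM T3, 5% DMSO; compound exposure 5 h at ambient temperature.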
Tau FP inhib – blocks human tau fibril formation measured by polarization; 0.39% of 280,000 active; P10636; AID 1468; Potency, µM (series often up to 57.7 µM), without a hit: at the highest dose activity, negative = inhibition, most hits filed as inhibitors; K18 P301L tau heparin fibrillization, Alexa594 FP, 6 h; further: potency means the concentration at half of the fitted maximal effect; on the % scale 0 is the no-effect control and ±100 the full control effect; nearly all actives have a fitted effect of over 55% in size
Target sequence (P10636 561-689 P618L limits assumed): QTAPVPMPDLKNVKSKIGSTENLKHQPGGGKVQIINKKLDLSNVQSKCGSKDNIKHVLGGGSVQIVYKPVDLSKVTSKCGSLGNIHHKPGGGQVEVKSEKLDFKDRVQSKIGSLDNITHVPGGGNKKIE
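K18 P301L tau (15 uM unlabeled/0.24 uM Alexa 594-labeled, final) + compound + heparin 20 uM final; 100 mM NaOAc pH 7; 6 hr 37 C; ThT 30 uM final added, 1 hr RT; FP ex 555/em 632 nm.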
Tau fluor counter – counter-screen for tau fibril formation inhibitors; tau K18 P301L Alexa594 fluorescence, heparin fibrillization; Potency, µM (doses to about 57.7 µM), for inactives: top-dose activity change, negative = decrease; 0.93% of 280,000 active; AID 1463; further: potency means the concentration at half of the fitted maximal effect; on the % scale 0 is the no-effect control and ±100 the full control effect; nearly all actives have a fitted effect of over 55% in size
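Human tau K18 P301L (15 uM unlabeled, 0.24 uM Alexa 594-labeled) in 100 mM sodium acetate pH 7 with 20 uM heparin, 6 hr at 37 C. ThT 30 uM added, 1 hr ambient; Alexa 594 FP and total fluorescence read at 555/632 nm.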
TRb SRC2 PPI – inhibitors of human thyroid hormone receptor beta-SRC2 interaction | P10828 | TRbeta-SRC2 peptide binding, fluorescence polarization; receptor liganded with 1 µM T3 | Potency, µM (highest dose often 106 µM), inactives show at the highest dose activity change, negative = inhibition, usual class: inhibitors | 0.065% of 280,000 active;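 further: potency means the concentration at half of the fitted maximal effect; plate controls were bound peptide for no effect and peptide without receptor for full effect; nearly all actives have a fitted effect of over 50% in size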
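Compounds were added to 0.6 uM TRb ligand-binding domain and 20 nM Texas Red-labeled SRC2 peptide in Tris buffer containing 1 uM T3, incubated 5 hr at ambient temperature, then read by fluorescence polarization.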
Tau ThT inhib – tau fibrillization inhibition (ThT binding) | Potency, µM (titrated, usually from 57.4 µM), without a hit: at the top dose activity, negative = inhibition, most hits filed as inhibitors | AID 1460 | 2.1% of 270,000 active | recombinant tau K18 P301L, heparin-induced fibrillization, ThT fluorescence | P10636; further: potency means the concentration at half of the fitted maximal effect; on the % scale 0 is the no-effect control and ±100 the full control effect; nearly all actives have a fitted effect of over 55% in size
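Recombinant human tau K18 fragment […] carrying P301L, 15 uM unlabeled plus 0.24 uM Alexa 594-labeled, was fibrillized with 20 uM heparin in 100 mM sodium acetate pH 7 for 6 hr at 37 C; 30 uM ThT fluorescence read after 1 hr.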
Tau TEM fibril – Blocks tau fibril formation, electron microscopy; recombinant tau K18 P301L fibrillization, TEM grading; active compounds read high; shares compounds with Tau ThT inhib; 70% of 45 active; fibril grade (0 = clumped fibrils, 4 = only tiny pieces) (concentration not given with the values);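 active means compounds whose electron micrographs showed tau fibrils broken into shorter filaments or fragments, graded high on fibril breakup; inconclusive means micrographs gave an unclear fibril picture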
tau fibril sed – tau fibrillization inhibition by sedimentation; shares compounds with Tau ThT inhib; recombinant tau K18 P301L (four-repeat tau fragment), sedimentation SDS-PAGE densitometry; inhibition, % at 100 µM; 50% of 110 active; AID 1720; in the data active means inhibition above about 40%; inconclusive means no clear call, values can overlap the other calls; inactive means below about 18%
An asterisk follows results filed as active; ! = not confirmed by another sample; [ ] = remark or other dose. Unless noted, the call rests on the fitted dose curve; in most records, active means well fitted curve in the direction sought with a large enough effect; inconclusive means small, poorly fitted or top-dose-only effect, or another doubt; inactive means no such curve, though single readings can be large; an effect the other way counts as inactive or inconclusive.

`NC(=O)c1nn(-c2ccccc2)c(=O)c2c(N)scc12` gave tau fibril sed 89*.
`COc1cc(OC)c(NC(=O)CCn2cnc3onc(-c4ccc(F)cc4)c3c2=O)cc1Cl` gave TexasRed fluor -15%, Tau FP inhib inconclusive, Tau fluor counter inconclusive, TRb SRC2 PPI -4% and Tau ThT inhib -9%.
`Cc1noc(C)c1S(=O)(=O)Nc1ccccc1Oc1ccccc1` gave RGS12 GoLoco inh 10%, TexasRed fluor -3%, Tau FP inhib 6%, Tau fluor counter -20%, TRb SRC2 PPI 10% and Tau ThT inhib -9%.
Cc1ccccc1NC(=O)CSc1ccc(-c2ccco2)nn1 was read as RGS12 GoLoco inh 3%, TexasRed fluor -4%, Tau FP inhib 4%, Tau fluor counter -5%, TRb SRC2 PPI 3% and Tau ThT inhib -8%.
`CC1(C)CC2(CC(c3ccc(F)cc3)c3ccc(O)cc3O2)NC(=S)N1` (stereo not drawn) gave RGS12 GoLoco inh -4%, TexasRed fluor 3%, Tau FP inhib -12%, Tau fluor counter -17% and TRb SRC2 PPI 2%.
`O=C(O)CSc1cc(NS(=O)(=O)c2cccc([N+](=O)[O-])c2)c2ccccc2c1O` gave RGS12 GoLoco inh -18%, TexasRed fluor -5%, Tau FP inhib 4µM*, Tau fluor counter inconclusive, TRb SRC2 PPI -13%, Tau ThT inhib 1.8µM*, Tau TEM fibril 4* and tau fibril sed 79*.
Screening c1ccc(-c2nc(-c3cccs3)c(NC3CCCCC3)o2)cc1 returned RGS12 GoLoco inh 13%, TexasRed fluor -4%, Tau FP inhib 4%, Tau fluor counter 4%, TRb SRC2 PPI 14% and Tau ThT inhib 1%.
Screening O=C(Nc1ccccc1)N1CCC2(CC1)CCN(C(=O)c1csnn1)CC2 returned RGS12 GoLoco inh 1%.
For CCOc1cccc(=O)c2c(C)n(CC(=O)c3ccccc3)c(C)c12 the results were RGS12 GoLoco inh 131%, TexasRed fluor 2%, Tau FP inhib -3%, Tau fluor counter -11%, TRb SRC2 PPI -1% and Tau ThT inhib inconclusive.
CN(C)S(=O)(=O)c1cccc(N=C2NN=C(c3ccccc3)CS2)c1 was read as RGS12 GoLoco inh -12%, TexasRed fluor -5%, Tau FP inhib inconclusive, Tau fluor counter inconclusive, TRb SRC2 PPI -5%, Tau ThT inhib 8.9µM*, Tau TEM fibril 3* and tau fibril sed inconclusive.
Screening NC[C@@H](O)c1ccc(O)c(O)c1 returned RGS12 GoLoco inh 0%, TexasRed fluor inconclusive, Tau FP inhib inconclusive, Tau fluor counter -15%, TRb SRC2 PPI -3%, Tau ThT inhib inconclusive and tau fibril sed 18.
For CCOc1ccc(C(=O)Nc2ccc3nc(SCC(=O)N(C)c4ccccc4)sc3c2)cc1 the results were TexasRed fluor -12%, Tau FP inhib inconclusive, Tau fluor counter inconclusive, TRb SRC2 PPI 7% and Tau ThT inhib -5%.
For COc1ccc(NC(=O)C2CCN(S(=O)(=O)c3c(C)noc3/C=C/c3cccs3)CC2)cc1Cl the results were TexasRed fluor 0%, Tau FP inhib 16µM*, Tau fluor counter -18%, TRb SRC2 PPI -9%, Tau ThT inhib 5% and tau fibril sed 8.
C=Cc1ccccn1 was read as RGS12 GoLoco inh 10%, TexasRed fluor 0% and TRb SRC2 PPI 5%.
For O=S(=O)(c1ccc(N=C2NN=C(c3cc(F)ccc3F)CS2)cc1)N1CCOCC1 the results were RGS12 GoLoco inh -10%, TexasRed fluor -3%, Tau FP inhib inconclusive, Tau fluor counter inconclusive, TRb SRC2 PPI -6%, Tau ThT inhib 6.3µM*, Tau TEM fibril 3* and tau fibril sed 44*.
Screening NC[C@H](O)c1ccc(O)c(O)c1 returned RGS12 GoLoco inh 12%, TexasRed fluor -5%, Tau FP inhib 6.3µM*!, Tau fluor counter inconclusive, TRb SRC2 PPI -4%, Tau ThT inhib 4µM*!, Tau TEM fibril 3* and tau fibril sed 75*.
For CCOc1ccc(CNC(=O)c2ccc(-c3nc(CSc4ccc(C)cc4)c(C)o3)cc2)cc1 the results were TexasRed fluor 1%, Tau FP inhib -3%, Tau fluor counter 2%, TRb SRC2 PPI 0% and Tau ThT inhib 7%.
CCOC(=O)c1ccc(S(=O)(=O)Nc2nc3cc(S(=O)(=O)NC4=NCCCCC4)ccc3s2)cc1 was read as RGS12 GoLoco inh 12%, TexasRed fluor 0%, Tau FP inhib 16µM*, Tau fluor counter inconclusive, TRb SRC2 PPI -2%, Tau ThT inhib 11µM*, Tau TEM fibril 2* and tau fibril sed 68*.
COc1ccc(OC)c(N2Cc3cc(C)c(C)cc3C2)c1 was read as RGS12 GoLoco inh 22%, TexasRed fluor 1%, Tau FP inhib -8%, Tau fluor counter -22%, TRb SRC2 PPI -25% and Tau ThT inhib inconclusive.
`CC(=O)N1CCCc2cc(S(=O)(=O)NCc3ccc(N(C)C)cc3)ccc21` gave TexasRed fluor -1%, Tau FP inhib -10%, Tau fluor counter -14%, TRb SRC2 PPI -4% and Tau ThT inhib -7%.
Screening CN(c1ccccc1)S(=O)(=O)c1nnc(NC(=O)COc2ccccc2)s1 returned TexasRed fluor -25%, Tau FP inhib inconclusive, Tau fluor counter inconclusive, TRb SRC2 PPI -6%, Tau ThT inhib inconclusive and tau fibril sed inconclusive.
Screening Nc1c(-c2ccncc2)cc[nH]c1=O returned Tau TEM fibril 0 and tau fibril sed 55*.
For Cc1cc2c(N)cccc2nn1 the results were RGS12 GoLoco inh 8.9µM*, TexasRed fluor -1%, Tau FP inhib inconclusive, Tau fluor counter inconclusive, TRb SRC2 PPI 3%, Tau ThT inhib 3.2µM*, Tau TEM fibril 3* and tau fibril sed 64*.
For CC(=O)Nc1cc(NC(C)=O)cc(-c2nc3ccccc3[nH]2)c1 the results were RGS12 GoLoco inh -2%, TexasRed fluor -1%, Tau FP inhib -5%, Tau fluor counter -16%, TRb SRC2 PPI -6% and Tau ThT inhib -7%.
`Cc1ccc(CNC(=O)COCc2cc(-c3ccc4c(c3)OCO4)on2)cc1` gave TexasRed fluor 9%, Tau FP inhib 0%, Tau fluor counter -7%, TRb SRC2 PPI 2% and Tau ThT inhib -14%.
Cc1ccc(Cl)cc1N1CCN(S(=O)(=O)c2ccc3c(c2)CCN3C(=O)C2CCC2)CC1 was read as TexasRed fluor 0%, Tau FP inhib -3%, Tau fluor counter -8%, TRb SRC2 PPI -1% and Tau ThT inhib -7%.
Cc1ccc(NC(=O)Cn2cc(S(=O)(=O)c3ccc(C)cc3)c(=O)c3cc4c(cc32)OCO4)cc1 was read as TexasRed fluor 0%, Tau FP inhib inconclusive, Tau fluor counter -28%, TRb SRC2 PPI -1% and Tau ThT inhib -11%.

From PubChem BioAssay
